Test results reported in PMC7862700, “An all-to-all approach to the identification of sequence-specific readers for epigenetic DNA modifications on cytosine”.

Assays:
Experiment in all cases: DAPPL (digital affinity profiling via proximity ligation, sequencing); 10 mM Tris-HCl pH 7.5, 50 mM NaCl, 1 mM DTT, 4% glycerol, room temperature, 30 min; GST-TFs on glutathione beads, 16-mer random dsDNA library, 0.1% formaldehyde crosslink after washing; high values mean tight binding
FEV = target: T1, FEV (Homo sapiens, UniProt Q99581 1-238); conditions: protein: recombinant; tags: N-terminal GST; dsDNA, one strand shown
T1 sequence: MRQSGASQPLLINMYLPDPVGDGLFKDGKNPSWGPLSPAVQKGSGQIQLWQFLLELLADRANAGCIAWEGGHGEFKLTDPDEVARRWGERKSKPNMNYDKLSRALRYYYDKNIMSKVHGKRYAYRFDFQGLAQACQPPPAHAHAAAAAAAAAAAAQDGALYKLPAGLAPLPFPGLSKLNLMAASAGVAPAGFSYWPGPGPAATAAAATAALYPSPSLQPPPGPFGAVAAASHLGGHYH
How it was run: (§1)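 Each value of binding signal is a hexamer's read frequency for a factor divided by the same hexamer's frequency in the tag-only sample. Barcoded, bead-captured GST fusions of human transcription factors made in yeast were pooled with that sample and incubated with 200 nmole of a random double-stranded 16-mer DNA library in Tris/NaCl/DTT/glycerol buffer at room temperature for 30 min. Washing, 0.1% formaldehyde crosslinking, proximity ligation, PCR and Illumina NextSeq500 sequencing followed.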

ETV5 = ETV5 (Homo sapiens, UniProt P41161 1-510); conditions: protein: recombinant; tags: N-terminal GST; dsDNA, one strand shown
Chain of ETV5 (P41161 whole entry): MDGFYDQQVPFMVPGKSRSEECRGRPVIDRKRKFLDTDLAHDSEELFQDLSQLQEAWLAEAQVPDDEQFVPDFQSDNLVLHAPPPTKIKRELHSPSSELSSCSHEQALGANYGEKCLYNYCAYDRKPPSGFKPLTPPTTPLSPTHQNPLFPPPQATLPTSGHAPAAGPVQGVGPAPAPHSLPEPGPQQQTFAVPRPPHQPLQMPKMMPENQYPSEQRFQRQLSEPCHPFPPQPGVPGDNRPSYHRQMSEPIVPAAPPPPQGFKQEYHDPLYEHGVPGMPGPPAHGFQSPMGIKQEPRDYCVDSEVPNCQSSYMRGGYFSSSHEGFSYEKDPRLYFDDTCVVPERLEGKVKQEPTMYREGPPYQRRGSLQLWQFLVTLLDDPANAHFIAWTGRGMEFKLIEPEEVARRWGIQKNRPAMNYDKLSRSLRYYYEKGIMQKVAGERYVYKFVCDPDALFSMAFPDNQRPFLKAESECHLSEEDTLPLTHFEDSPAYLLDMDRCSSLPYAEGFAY
How it was run: as §1

HSF1 = HSF1 (Homo sapiens, UniProt Q00613 1-529); conditions: protein: recombinant; tags: N-terminal GST; chain copies: 3; dsDNA, one strand shown
Chain of HSF1 (Q00613 whole entry): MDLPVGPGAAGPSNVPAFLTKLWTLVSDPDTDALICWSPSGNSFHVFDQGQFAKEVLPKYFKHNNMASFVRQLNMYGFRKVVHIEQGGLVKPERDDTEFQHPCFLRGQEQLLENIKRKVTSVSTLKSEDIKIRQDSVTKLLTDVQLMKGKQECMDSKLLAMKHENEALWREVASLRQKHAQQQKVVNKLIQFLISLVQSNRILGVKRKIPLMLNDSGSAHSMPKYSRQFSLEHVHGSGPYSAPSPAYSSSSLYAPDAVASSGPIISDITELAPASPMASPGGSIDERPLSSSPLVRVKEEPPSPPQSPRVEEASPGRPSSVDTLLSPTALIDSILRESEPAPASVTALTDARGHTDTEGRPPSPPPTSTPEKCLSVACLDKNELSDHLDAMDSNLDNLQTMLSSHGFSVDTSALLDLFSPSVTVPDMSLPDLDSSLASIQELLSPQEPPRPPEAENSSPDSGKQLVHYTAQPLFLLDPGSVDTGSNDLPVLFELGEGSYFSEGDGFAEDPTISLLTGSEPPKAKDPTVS
How it was run: as §1

SPIC = target: T2, SPIC (Homo sapiens, UniProt Q8N5J4 1-248); conditions: protein: recombinant; tags: N-terminal GST; dsDNA, one strand shown
T2 sequence: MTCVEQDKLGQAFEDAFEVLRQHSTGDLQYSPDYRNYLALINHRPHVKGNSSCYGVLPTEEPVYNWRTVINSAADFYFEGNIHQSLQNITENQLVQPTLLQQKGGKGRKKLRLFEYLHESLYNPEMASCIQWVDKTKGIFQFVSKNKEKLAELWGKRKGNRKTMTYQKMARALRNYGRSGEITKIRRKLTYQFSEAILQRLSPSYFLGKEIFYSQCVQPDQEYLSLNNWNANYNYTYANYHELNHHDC
How it was run: as §1

ELF4 = ELF4 (Homo sapiens, UniProt Q99607 1-663); conditions: protein: recombinant; tags: N-terminal GST; dsDNA, one strand shown
Chain of ELF4 (Q99607 whole entry): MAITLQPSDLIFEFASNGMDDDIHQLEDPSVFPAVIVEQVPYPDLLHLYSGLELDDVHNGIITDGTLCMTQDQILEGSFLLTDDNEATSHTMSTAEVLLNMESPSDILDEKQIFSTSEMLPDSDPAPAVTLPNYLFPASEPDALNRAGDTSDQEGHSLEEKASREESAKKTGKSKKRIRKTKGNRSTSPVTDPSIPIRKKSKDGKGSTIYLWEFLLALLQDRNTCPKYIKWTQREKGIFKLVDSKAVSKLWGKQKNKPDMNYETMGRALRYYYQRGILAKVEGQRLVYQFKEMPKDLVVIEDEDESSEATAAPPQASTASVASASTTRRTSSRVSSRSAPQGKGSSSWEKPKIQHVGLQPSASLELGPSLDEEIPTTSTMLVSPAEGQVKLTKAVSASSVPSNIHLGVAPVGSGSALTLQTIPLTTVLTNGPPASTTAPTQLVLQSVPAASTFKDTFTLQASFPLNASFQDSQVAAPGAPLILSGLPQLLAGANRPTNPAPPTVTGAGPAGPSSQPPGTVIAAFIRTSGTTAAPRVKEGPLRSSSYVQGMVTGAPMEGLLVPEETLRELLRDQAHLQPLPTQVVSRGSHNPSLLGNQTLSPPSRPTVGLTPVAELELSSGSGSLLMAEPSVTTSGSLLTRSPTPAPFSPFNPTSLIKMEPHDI
How it was run: as §1

ELK4 = target: T3, ELK4 (Homo sapiens, UniProt P28324-2 1-405); conditions: protein: recombinant; tags: N-terminal GST; dsDNA, one strand shown
T3 sequence: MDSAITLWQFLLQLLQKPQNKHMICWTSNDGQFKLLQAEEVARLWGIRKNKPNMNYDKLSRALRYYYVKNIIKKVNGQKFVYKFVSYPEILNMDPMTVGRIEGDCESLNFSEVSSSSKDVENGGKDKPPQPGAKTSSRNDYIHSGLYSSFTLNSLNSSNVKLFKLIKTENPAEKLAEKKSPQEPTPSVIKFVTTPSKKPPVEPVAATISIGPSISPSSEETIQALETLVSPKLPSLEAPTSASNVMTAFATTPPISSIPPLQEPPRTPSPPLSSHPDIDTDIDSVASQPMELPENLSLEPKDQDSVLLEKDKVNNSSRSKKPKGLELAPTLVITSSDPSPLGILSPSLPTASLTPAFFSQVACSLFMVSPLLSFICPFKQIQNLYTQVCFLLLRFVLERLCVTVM
How it was run: as §1

ETV2 = target: T4, ETV2 (Homo sapiens, UniProt O00321 1-342); conditions: protein: recombinant; tags: N-terminal GST; dsDNA, one strand shown
T4 sequence: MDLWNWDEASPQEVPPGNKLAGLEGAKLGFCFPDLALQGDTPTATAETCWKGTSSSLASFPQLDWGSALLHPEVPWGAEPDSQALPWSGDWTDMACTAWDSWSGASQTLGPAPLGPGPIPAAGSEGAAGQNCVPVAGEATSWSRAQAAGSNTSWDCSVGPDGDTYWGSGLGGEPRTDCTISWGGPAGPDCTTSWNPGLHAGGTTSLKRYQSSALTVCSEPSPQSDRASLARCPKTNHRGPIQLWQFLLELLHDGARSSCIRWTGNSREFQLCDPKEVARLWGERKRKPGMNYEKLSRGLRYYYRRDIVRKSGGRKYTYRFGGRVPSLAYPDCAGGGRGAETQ
How it was run: as §1

ELF3 = target: T5, ELF3 (Homo sapiens, UniProt P78545 1-371); conditions: protein: recombinant; tags: N-terminal GST; dsDNA, one strand shown
T5 sequence: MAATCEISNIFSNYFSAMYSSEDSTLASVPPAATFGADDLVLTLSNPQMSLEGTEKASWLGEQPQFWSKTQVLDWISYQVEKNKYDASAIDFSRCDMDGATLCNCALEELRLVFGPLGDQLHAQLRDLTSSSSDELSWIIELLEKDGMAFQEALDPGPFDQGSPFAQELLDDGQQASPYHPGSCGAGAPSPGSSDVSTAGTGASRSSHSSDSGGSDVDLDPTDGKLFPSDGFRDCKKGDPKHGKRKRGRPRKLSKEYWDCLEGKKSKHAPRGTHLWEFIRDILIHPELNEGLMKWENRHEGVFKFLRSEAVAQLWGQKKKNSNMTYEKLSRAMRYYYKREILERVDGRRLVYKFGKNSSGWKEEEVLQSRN
How it was run: as §1

CRX = CRX (Homo sapiens, UniProt O43186 1-299); conditions: protein: recombinant; tags: N-terminal GST; dsDNA, one strand shown
Chain of CRX (O43186 whole entry): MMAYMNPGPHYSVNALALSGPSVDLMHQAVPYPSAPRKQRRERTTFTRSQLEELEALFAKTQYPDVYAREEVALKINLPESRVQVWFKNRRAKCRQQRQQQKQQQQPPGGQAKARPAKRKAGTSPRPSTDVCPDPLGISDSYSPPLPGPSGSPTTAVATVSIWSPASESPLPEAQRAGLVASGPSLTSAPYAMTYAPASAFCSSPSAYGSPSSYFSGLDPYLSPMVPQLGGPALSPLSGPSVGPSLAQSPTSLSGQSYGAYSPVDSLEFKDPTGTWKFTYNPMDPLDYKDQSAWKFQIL
How it was run: as §1

ETV1 = ETV1 (Homo sapiens, UniProt P50549 1-477); conditions: protein: recombinant; tags: N-terminal GST; dsDNA, one strand shown
Chain of ETV1 (P50549 whole entry): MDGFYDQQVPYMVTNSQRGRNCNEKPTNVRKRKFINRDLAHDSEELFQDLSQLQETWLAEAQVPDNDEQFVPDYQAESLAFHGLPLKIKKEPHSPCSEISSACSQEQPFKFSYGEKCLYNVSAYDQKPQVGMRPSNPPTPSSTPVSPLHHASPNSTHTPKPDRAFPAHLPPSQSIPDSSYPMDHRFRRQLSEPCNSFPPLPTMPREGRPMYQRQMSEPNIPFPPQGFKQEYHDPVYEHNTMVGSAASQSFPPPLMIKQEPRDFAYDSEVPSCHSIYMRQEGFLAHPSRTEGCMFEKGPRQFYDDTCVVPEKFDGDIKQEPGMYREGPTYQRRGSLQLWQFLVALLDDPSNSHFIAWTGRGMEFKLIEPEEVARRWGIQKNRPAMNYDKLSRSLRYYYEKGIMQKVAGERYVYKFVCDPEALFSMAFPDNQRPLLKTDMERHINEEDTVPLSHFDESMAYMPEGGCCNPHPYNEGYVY
How it was run: as §1

ERF = target: T6, ERF (Homo sapiens, UniProt P50548 1-548); conditions: protein: recombinant; tags: N-terminal GST; dsDNA, one strand shown
T6 sequence: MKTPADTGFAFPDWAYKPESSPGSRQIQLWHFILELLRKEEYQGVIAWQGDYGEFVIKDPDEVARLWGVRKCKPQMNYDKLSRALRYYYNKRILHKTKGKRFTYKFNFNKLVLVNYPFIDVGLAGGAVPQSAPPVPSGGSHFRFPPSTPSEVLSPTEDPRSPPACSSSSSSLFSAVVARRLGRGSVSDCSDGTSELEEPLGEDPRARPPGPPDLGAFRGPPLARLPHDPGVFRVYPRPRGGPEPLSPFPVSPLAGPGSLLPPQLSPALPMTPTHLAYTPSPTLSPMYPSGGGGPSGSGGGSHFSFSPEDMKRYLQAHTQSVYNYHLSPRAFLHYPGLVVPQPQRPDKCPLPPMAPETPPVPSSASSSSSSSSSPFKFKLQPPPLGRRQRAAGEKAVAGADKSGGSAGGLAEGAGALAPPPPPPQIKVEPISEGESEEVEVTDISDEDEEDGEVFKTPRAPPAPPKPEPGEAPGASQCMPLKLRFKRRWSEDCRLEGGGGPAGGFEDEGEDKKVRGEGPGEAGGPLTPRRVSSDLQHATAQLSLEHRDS
How it was run: as §1

ETV3L = target: T7, ETV3L (Homo sapiens, UniProt Q6ZN32 1-361); conditions: protein: recombinant; tags: N-terminal GST; dsDNA, one strand shown
T7 sequence: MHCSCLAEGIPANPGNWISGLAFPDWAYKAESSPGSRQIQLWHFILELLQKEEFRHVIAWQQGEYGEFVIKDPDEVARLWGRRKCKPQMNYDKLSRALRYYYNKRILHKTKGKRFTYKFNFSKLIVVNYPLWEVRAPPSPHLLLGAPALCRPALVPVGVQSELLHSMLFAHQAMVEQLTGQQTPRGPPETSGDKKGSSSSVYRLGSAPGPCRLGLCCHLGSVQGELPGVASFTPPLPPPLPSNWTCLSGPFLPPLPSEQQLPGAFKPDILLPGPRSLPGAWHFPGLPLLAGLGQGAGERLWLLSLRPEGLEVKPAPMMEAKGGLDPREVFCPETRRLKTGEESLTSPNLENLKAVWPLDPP
How it was run: as §1

ETS2 = target: T8, ETS2 (Homo sapiens, UniProt P15036 1-469); conditions: protein: recombinant; tags: N-terminal GST; dsDNA, one strand shown
T8 sequence: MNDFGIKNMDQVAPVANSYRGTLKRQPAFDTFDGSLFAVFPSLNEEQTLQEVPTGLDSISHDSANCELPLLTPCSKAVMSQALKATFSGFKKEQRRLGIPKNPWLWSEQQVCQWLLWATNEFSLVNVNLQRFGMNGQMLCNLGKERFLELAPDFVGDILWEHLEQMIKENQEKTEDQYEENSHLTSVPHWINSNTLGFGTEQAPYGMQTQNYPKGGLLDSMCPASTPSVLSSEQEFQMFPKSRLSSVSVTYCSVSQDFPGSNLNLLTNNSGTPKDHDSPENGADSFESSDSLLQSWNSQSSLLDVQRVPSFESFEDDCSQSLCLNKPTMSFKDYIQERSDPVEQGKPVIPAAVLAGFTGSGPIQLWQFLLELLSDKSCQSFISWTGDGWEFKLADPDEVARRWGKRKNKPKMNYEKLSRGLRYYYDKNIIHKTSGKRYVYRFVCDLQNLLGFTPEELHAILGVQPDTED
How it was run: as §1

SPDEF = target: T9, SPDEF (Homo sapiens, UniProt O95238 1-335); conditions: protein: recombinant; tags: N-terminal GST; dsDNA, one strand shown
T9 sequence: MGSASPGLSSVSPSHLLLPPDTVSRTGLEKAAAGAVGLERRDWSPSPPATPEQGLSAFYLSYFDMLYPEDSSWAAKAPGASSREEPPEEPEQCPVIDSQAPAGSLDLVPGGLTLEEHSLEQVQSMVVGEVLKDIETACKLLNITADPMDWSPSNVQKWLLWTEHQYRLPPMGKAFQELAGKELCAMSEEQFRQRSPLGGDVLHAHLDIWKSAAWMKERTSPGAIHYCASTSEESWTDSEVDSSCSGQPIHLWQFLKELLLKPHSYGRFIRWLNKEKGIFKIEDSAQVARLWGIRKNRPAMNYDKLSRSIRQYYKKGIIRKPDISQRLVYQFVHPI
How it was run: as §1

ETV7 = target: T10, ETV7 (Homo sapiens, UniProt Q9Y603 1-341); conditions: protein: recombinant; tags: N-terminal GST; dsDNA, one strand shown
T10 sequence: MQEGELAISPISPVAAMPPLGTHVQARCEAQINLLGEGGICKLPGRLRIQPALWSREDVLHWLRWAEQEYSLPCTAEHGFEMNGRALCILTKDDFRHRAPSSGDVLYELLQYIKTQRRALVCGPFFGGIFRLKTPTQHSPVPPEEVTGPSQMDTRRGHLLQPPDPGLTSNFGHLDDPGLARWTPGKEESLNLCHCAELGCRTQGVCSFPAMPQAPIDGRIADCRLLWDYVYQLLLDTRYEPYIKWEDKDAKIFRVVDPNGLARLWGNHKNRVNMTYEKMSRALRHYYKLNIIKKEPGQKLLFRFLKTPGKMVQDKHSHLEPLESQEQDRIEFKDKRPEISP
How it was run: as §1

ELF5 = target: T11, ELF5 (Homo sapiens, UniProt Q9UKW6-2 1-255); conditions: protein: recombinant; tags: N-terminal GST; dsDNA, one strand shown
T11 sequence: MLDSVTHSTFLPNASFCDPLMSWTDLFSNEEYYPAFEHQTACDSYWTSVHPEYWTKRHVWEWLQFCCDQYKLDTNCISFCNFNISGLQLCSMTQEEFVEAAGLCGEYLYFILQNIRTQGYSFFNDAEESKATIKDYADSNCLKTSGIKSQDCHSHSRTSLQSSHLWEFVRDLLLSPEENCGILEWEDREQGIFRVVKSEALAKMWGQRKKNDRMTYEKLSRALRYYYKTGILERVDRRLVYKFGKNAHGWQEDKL
How it was run: as §1

ETV3 = target: T12, ETV3 (Homo sapiens, UniProt P41162-2 1-143); conditions: protein: recombinant; tags: N-terminal GST; dsDNA, one strand shown
T12 sequence: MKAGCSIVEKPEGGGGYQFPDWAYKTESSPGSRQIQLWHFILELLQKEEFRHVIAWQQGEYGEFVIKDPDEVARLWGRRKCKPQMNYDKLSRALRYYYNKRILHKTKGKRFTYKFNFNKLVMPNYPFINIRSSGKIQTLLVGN
How it was run: as §1

ETV6 = ETV6 (Homo sapiens, UniProt P41212 1-452); conditions: protein: recombinant; tags: N-terminal GST; dsDNA, one strand shown
Chain of ETV6 (P41212 whole entry): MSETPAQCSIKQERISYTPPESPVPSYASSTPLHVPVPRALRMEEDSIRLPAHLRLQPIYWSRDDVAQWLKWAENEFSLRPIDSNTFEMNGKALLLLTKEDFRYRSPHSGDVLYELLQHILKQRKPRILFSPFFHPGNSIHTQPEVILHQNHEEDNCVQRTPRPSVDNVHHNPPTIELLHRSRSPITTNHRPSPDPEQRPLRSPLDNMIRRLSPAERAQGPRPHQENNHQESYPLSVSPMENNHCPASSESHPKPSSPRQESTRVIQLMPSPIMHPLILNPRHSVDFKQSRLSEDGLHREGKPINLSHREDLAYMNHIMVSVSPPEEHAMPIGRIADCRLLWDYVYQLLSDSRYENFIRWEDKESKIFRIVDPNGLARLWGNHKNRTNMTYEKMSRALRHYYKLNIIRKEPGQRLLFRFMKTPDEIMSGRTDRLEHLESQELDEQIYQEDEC
How it was run: as §1

Sequence: TCTTAG
- binding signal (FEV): 1.16 fold enrichment (6-mer frequency, TF over GST control)
- binding signal (ETV5): 1.21 fold enrichment (6-mer frequency, TF over GST control)
- binding signal (HSF1): 1.5 fold enrichment (6-mer frequency, TF over GST control)
- binding signal (SPIC): 1.36 fold enrichment (6-mer frequency, TF over GST control)
- binding signal (ELF4): 1.3 fold enrichment (6-mer frequency, TF over GST control)
- binding signal (ELK4): 1.21 fold enrichment (6-mer frequency, TF over GST control)
- binding signal (ETV2): 1.26 fold enrichment (6-mer frequency, TF over GST control)
- binding signal (ELF3): 1.29 fold enrichment (6-mer frequency, TF over GST control)
- binding signal (CRX): 1.86 fold enrichment (6-mer frequency, TF over GST control)
- binding signal (ETV1): 1.25 fold enrichment (6-mer frequency, TF over GST control)
- binding signal (ERF): 1.21 fold enrichment (6-mer frequency, TF over GST control)
- binding signal (ETV3L): 1.35 fold enrichment (6-mer frequency, TF over GST control)
- binding signal (ETS2): 1.13 fold enrichment (6-mer frequency, TF over GST control)
- binding signal (SPDEF): 1.24 fold enrichment (6-mer frequency, TF over GST control)
- binding signal (ETV7): 1.18 fold enrichment (6-mer frequency, TF over GST control)
- binding signal (ELF5): 1.21 fold enrichment (6-mer frequency, TF over GST control)
- binding signal (ETV3): 1.2 fold enrichment (6-mer frequency, TF over GST control)
- binding signal (ETV6): 1.19 fold enrichment (6-mer frequency, TF over GST control)
